The results in this text go back to PubChem BioAssay AID651730 (NMMLSC, 2012).

Each structure is given as a SMILES string. Unmarked numbers belong to inactive results. No rule for the calls is given here.

The nature of this assay: V-ATPase regulators in yeast, S. cerevisiae, pHLuorin, powder sets 2-3, dose response (AID 651730). The following applies: S. cerevisiae vacuolar pH, pHluorin fluorescence; series mostly up to 100 µM; response, percent: at the top concentration.
Take `Cc1ccc(C(=O)Nc2ccccc2N2CCOCC2)o1`: the “response, percent” value was 7.72%.

With `O=C(c1cc(CO)ccn1)N1CCN(c2nc3ccc(F)cc3s2)CC1`, the “response, percent” value is 0.47%. To `O=C(c1cccc(C(F)(F)F)n1)N1CCN(c2nc3ccc(F)cc3s2)CC1` belongs 5.41%; to `CN(C)C(=O)c1cccc(C(=O)N2CCN(c3nc4ccc(F)cc4s3)CC2)c1`, 3.4%. To `O=C(c1cc(C(F)(F)F)ccn1)N1CCN(c2nc3ccc(F)cc3s2)CC1` belongs -2.05%; to `NS(=O)(=O)c1cccc(C(=O)Nc2ccccc2N2CCOCC2)c1`, -3.19%. To `COCc1ccc(C(=O)Nc2ccccc2N2CCOCC2)o1` belongs -3.6%. In the case of `NS(=O)(=O)c1ccc(C(=O)N2CCN(c3nc4ccc(F)cc4s3)CC2)o1`, the “response, percent” value was 0.11%.

Turning to `Nc1ncc(C(=O)Nc2ccccc2N2CCOCC2)o1`, the “response, percent” value was -2.29%. Then `Cc1cccc(C(=O)Nc2ccccc2N2CCOCC2)n1`, with 0.96%; and `CN(C)C(=O)c1cccc(C(=O)Nc2ccccc2N2CCOCC2)c1`, with 1.08%. To `Nc1cncc(C(=O)Nc2ccccc2N2CCOCC2)n1` belongs -8.51%; to `Cc1cncc(C(=O)Nc2ccccc2N2CCOCC2)n1`, 2.49%. As to `CS(=O)(=O)c1cccc(C(=O)Nc2ccccc2N2CCOCC2)c1`, the “response, percent” value was -2.07%.

`O=C(Nc1ccccc1N1CCOCC1)c1cccc(Cl)n1`: the “response, percent” value is -5.31%. Then `N#Cc1ccnc(C(=O)N2CCN(c3nc4ccc(F)cc4s3)CC2)c1`, with 0.08%; and `NC(=O)c1cccc(C(=O)Nc2ccccc2N2CCOCC2)c1`, with 1.11%; and `CS(=O)(=O)c1ccc(C(=O)N2CCN(c3nc4ccc(F)cc4s3)CC2)o1`, with -1.13%. Then `CN(C)S(=O)(=O)c1cccc(C(=O)Nc2ccccc2N2CCOCC2)c1`, with -1.05%; and `O=C(Nc1ccccc1N1CCOCC1)c1ccc(C(F)(F)F)o1`, with -3.16%. Then `O=C(c1cncc(Cl)n1)N1CCN(c2nc3ccc(F)cc3s2)CC1`, with -1.76%; and `O=C(Nc1ccccc1N1CCOCC1)c1cc(C(F)(F)F)ccn1`, with -0.77%; and `CN(C)Cc1cccc(C(=O)Nc2ccccc2N2CCOCC2)c1`, with -2.4%.

Turning to `O=C(Nc1ccccc1N1CCOCC1)c1ccc(-c2ccccc2)o1`, the “response, percent” value is 0.32%.

Turning to `N#Cc1ccnc(C(=O)Nc2ccccc2N2CCOCC2)c1`, the “response, percent” value is -3.19%. With `N#Cc1cccc(C(=O)Nc2ccccc2N2CCOCC2)c1`, the “response, percent” value is 0.04%. Then `Cc1ccnc(C(=O)Nc2ccccc2N2CCOCC2)c1`, with 0.06%; and `O=C(Nc1ccccc1N1CCOCC1)c1cccc(Br)n1`, with 2.41%. To `O=C(c1cccc(Br)n1)N1CCN(c2nc3ccc(F)cc3s2)CC1` belongs 3.71%. To `O=C(Nc1ccccc1N1CCOCC1)c1cccc(C(F)(F)F)n1` belongs -3.19%.
